Source: PubChem BioAssay (National Center for Advancing Translational Sciences (NCATS))
DT40 TDP1 CPT: qHTS for Inhibitors of human tyrosyl-DNA phosphodiesterase 1 (TDP1): qHTS in cells in presence of CPT. chicken DT40 Tdp1-/-;hTDP1 cells + 20 nM CPT, ATP luminescence, 48 h. AID 686979, 2013. Potency, µM (doses to about 46.2 µM), without a hit: at the highest dose activity change, negative = growth inhibition, most hits filed as inhibitors. 12% of 420,000 active; also: potency is read from the fitted curve at half-maximal effect; nearly all actives have a fitted effect of over 55% in size
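Cell growth measured by CellTiter-Glo luminescence after a minimum 48 h, 37 C compound exposure with 20 nM CPT in Tdp1-knockout DT40 cells stably expressing hTDP1, seeded 400/well; qHTS titration format.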
HT1080 IDH1KD tx: qHTS for induction of synthetic lethality in tumor cells producing 2HG: qHTS for the HT-1080-IDH1KD cell line. HT-1080 IDH1 knockdown viability, ATP luminescence, 48 h. Potency, µM (top dose mostly 46.1 µM), for the others: at the top dose activity, negative = toxicity, hits mostly cytotoxic. 2% of 360,000 active;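 also: potency is read from the fitted curve at half-maximal effect; 0% = DMSO wells and -100% = cell-free medium wells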
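IDH1KD HT-1080 cells, 750/well, RPMI + 5% FBS; compound pinned after 2 h settling; 48 h, 37 °C; CellTiter-Glo luminescence; % activity normalised to DMSO and no-cell wells; curves fitted, classed by r2 and efficacy.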
TDP1 cell noCPT: qHTS for Inhibitors of human tyrosyl-DNA phosphodiesterase 1 (TDP1): qHTS in cells in absence of CPT; DT40 Tdp1-/- hTDP1 cells, no CPT, ATP luminescence, 48 h; Potency, µM (highest dose often 46.2 µM), inactives show at the highest dose activity change, negative = growth inhibition, actives largely listed as inhibitors; 15% of 420,000 active; AID 686978, 2013; also: potency is read from the fitted curve at half-maximal effect; nearly all actives have a fitted effect of over 55% in size
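No-CPT arm: Tdp1-/-;hTDP1 DT40 cells (400/well) plus compounds, incubated ≥48 hr at 37 °C. Readout CellTiter-Glo luminescence.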
IL-1B inflam inh: qHTS for Inhibitors of Inflammasome Signaling: IL-1-beta AlphaLISA Primary Screen | THP-1 LPS/ATP IL-1B secretion, AlphaLISA, 16 h; stronger effect = lower value | activity change, % at 57.5 µM | 4.7% of 360,000 active; in the data active = activity change below about -50%; inconclusive = mostly about -30% to -49%
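THP-1 cells pretreated 1 hr with compounds (up to 57.5 uM final), then stimulated with LPS (250 ng/mL final) plus ATP (1.25 mM final); secreted IL-1B measured by AlphaLISA after 16 hr, decreased signal indicating inhibition.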
HT1080NT lethal: qHTS for induction of synthetic lethality in tumor cells producing 2HG: qHTS for the HT-1080-NT fibrosarcoma cell line; HT-1080-NT fibrosarcoma viability, CellTiter-Glo ATP luminescence, 48 h; Potency, µM (highest dose often 46.1 µM), for inactives: at the highest dose activity, negative = less viability, actives largely listed as cytotoxic; 1.6% of 360,000 active; AID 686970, 2013;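 also: NT is the 2HG producing partner of a matched IDH1 knockdown line; potency is read from the fitted curve at half-maximal effect; 0% = DMSO-treated cells and -100% = media-only wells without cells; nearly all actives have a fitted effect of over 55% in size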
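Read-out is CellTiter-Glo luminescence after 10 minutes at room temperature, following 48 hours' compound treatment of HT-1080-NT cells (750 cells/well, RPMI, 5% FBS, 37 degrees C).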
Active calls of the source: *; ! = not active in a repeat. Most compounds without a hit are left out; they make up all but 19% or so of the library. Unless noted, calls follow the shape of the dose curve; as a rule, active = well fitted curve in the direction sought with a large enough effect; inconclusive = small, poorly fitted or top-dose-only effect, or another doubt; inactive = no such curve, though single readings can be large; an effect the other way counts as inactive or inconclusive. Unless noted, % is scaled to controls: 0 for no effect and ±100 for the full control effect.

For COc1ccc2nc(N3CCCC(C(=O)NCCCN4C(C)CCCC4C)C3)sc2c1 (stereo not drawn) the results were DT40 TDP1 CPT 10%, HT1080 IDH1KD tx -18%, TDP1 cell noCPT -23%, IL-1B inflam inh -70* and HT1080NT lethal -6%.
Screening CCOC(=O)c1ccc2c(c1)n(CC)c(/C=C/Nc1ccccc1)[n+]2CC returned DT40 TDP1 CPT 18µM*, HT1080 IDH1KD tx -11%, TDP1 cell noCPT 12µM*, IL-1B inflam inh 0 and HT1080NT lethal -5%.
For O=c1[nH]c(=O)n(CCO)c2nnn(Cc3ccccc3)c12 the results were DT40 TDP1 CPT -2%, HT1080 IDH1KD tx 0%, TDP1 cell noCPT 9%, IL-1B inflam inh -2 and HT1080NT lethal 10%.
O=C(COC(=O)c1cc(-c2ccccc2Cl)nc2ccccc12)Nc1ncc(C(F)(F)F)cc1Cl was read as DT40 TDP1 CPT 0%, HT1080 IDH1KD tx -6%, TDP1 cell noCPT 2%, IL-1B inflam inh 19 and HT1080NT lethal -5%.
CC1=C(C(=O)NC2CCCc3c2cnn3-c2cccc(C)c2C)OCCO1 (stereo not drawn) was read as DT40 TDP1 CPT 21µM*, HT1080 IDH1KD tx inconclusive, TDP1 cell noCPT 8.2µM*, IL-1B inflam inh -22 and HT1080NT lethal -12%.
Cc1ccc2nc3c(cc(C#N)c(=O)n3-c3nnc(SCc4ccc(F)cc4)s3)c(=O)n2c1 was read as DT40 TDP1 CPT -23% and TDP1 cell noCPT -22%.
CCN1CCN(c2ccc(S(=O)(=O)N3CCCCC3)cc2NC(=O)COc2ccc(F)cc2Cl)CC1 was read as DT40 TDP1 CPT 21µM*, HT1080 IDH1KD tx 18µM*, TDP1 cell noCPT inconclusive, IL-1B inflam inh inconclusive and HT1080NT lethal 21µM*.
Cc1cc(C)c(NS(=O)(=O)c2ccc(-c3cnc(C4CC4)o3)cc2)c(C)c1 was read as DT40 TDP1 CPT 0.58µM* and TDP1 cell noCPT 0.018µM*.
`CCCC[C@@H]1CN=C(N)N1CC(C)(C)C` gave DT40 TDP1 CPT inconclusive, HT1080 IDH1KD tx 8%, TDP1 cell noCPT 23µM*, IL-1B inflam inh 14 and HT1080NT lethal 13%.
COc1ccc(NC(=O)N(C)C[C@H]2Oc3c(NS(=O)(=O)c4cccs4)cccc3C(=O)N([C@@H](C)CO)C[C@@H]2C)cc1 was read as DT40 TDP1 CPT 3%, HT1080 IDH1KD tx 11%, TDP1 cell noCPT -7%, IL-1B inflam inh 22 and HT1080NT lethal 16%.
`Clc1ccc(COn2c(-c3ccccc3)nc3ccccc32)cc1` gave DT40 TDP1 CPT inconclusive, HT1080 IDH1KD tx 0%, TDP1 cell noCPT 23µM*, IL-1B inflam inh inconclusive and HT1080NT lethal -5%.
Screening O=C(CCCn1cc([N+](=O)[O-])cn1)N1CCCCC1 returned DT40 TDP1 CPT -10%, HT1080 IDH1KD tx 9%, TDP1 cell noCPT -14%, IL-1B inflam inh 0 and HT1080NT lethal -2%.
CCN1CCN(C(=S)c2ccc(-c3ccccc3)cc2)CC1 was read as DT40 TDP1 CPT -29%, HT1080 IDH1KD tx -12%, TDP1 cell noCPT -14%, IL-1B inflam inh 0 and HT1080NT lethal 0%.
Screening CCOc1ccc(N(C)S(=O)(=O)c2cc(-c3cc(C)no3)ccc2OC)cc1 returned DT40 TDP1 CPT 23µM*, HT1080 IDH1KD tx -25%, TDP1 cell noCPT 15µM*, IL-1B inflam inh -10 and HT1080NT lethal -13%.
Screening CCN1CCN(C(=O)c2ccc3c(c2)N(Cc2cccc(Cl)c2)C(=O)c2ccccc2S3=O)CC1 (stereo not drawn) returned DT40 TDP1 CPT inconclusive and TDP1 cell noCPT 21µM*.
`COc1ccc(-c2nc3scc(CCNS(=O)(=O)c4ccc(F)c(C(F)(F)F)c4)n3n2)cc1OC` gave DT40 TDP1 CPT 15µM* and TDP1 cell noCPT 13µM*.
